Whole data set: some 13,000 compounds, median “IFI” near 4, cut for the highest 2% near 17. The sample as a whole holds a higher share of the highest values than the screen did.

This assay is described as follows: GSK_TCMDC: Inhibition Frequency Index (IFI). The number of non-kinase HTS assays where a compound showed > 50 % inhibition, expressed as a percentage of the number of such assays in which the compound was tested. It is filed as functional.
The compound `COc1ccc(CCNC(C)Cc2ccc(C(=O)Nc3ccc(CC(C)NCCc4cccc(Cl)c4)cc3)cc2)cc1` (stereo not drawn) gave an IFI of 9.86%.

Turning to `CCCCOc1c(CCNCCCCNCCc2cc(OC)c3ccccc3c2OCCCC)cc(OC)c2ccccc12`, the IFI came out at 15%.

`Nc1ncc(-c2ccc(NC(=O)Nc3cc(C(F)(F)F)ccc3F)cc2)c(N)n1` came in with an IFI of 0%.

As to `Nc1nc(N)c2cc(NC(=O)c3ccc(Cl)c(Cl)c3)ccc2n1`, the IFI came to 15.9%.

Take `O=C(Nc1ccc(F)c(C(F)(F)F)c1)NC1CCN(CCCCCNC(=O)C2CC2c2ccc(Cl)c(Cl)c2)CC1` (stereo not drawn): the IFI amounted to 18.5%.

Regarding `CC(C)C[C@H](NC(=O)c1cc2ccccc2s1)C(=O)N[C@H]1CCN(Cc2ccc(OC[C@@H]3CCCN3C)c(Cl)c2)C1`, the IFI is 6.67%.

`O=C(NCCCCN1CCC(c2ccc3ccccc3c2O)CC1)c1ccc(-c2ccc(Cl)cc2)cc1` came in with an IFI of 15.1%.

In turn, `COc1cc(NCCCCNc2ccc(Cl)c(Cl)c2)nc2ccccc12` returned an IFI of 26.5%.

Consider `COC(=O)c1cccc(CNCc2ccc(-c3ccc(-c4nc5cccc(C)c5[nH]4)s3)cc2)c1`, for which the IFI was 7.55%.

The compound `CC(=O)Nc1ncc(C(=O)Nc2cccc(-c3cccc(-c4nc5cc(C(F)(F)F)ccc5[nH]4)c3)c2)s1` gave an IFI of 5.41%.

The compound `FC(F)(F)COc1c(CNCCCCCCNCc2ccc3ccccc3c2OCC(F)(F)F)ccc2ccccc12` returned an IFI of 14.9%.

The compound `COc1cc(NC(=O)Nc2ccc([N+](=O)[O-])cc2OC)c(OC)cc1Cl` had an IFI of 1.83%.

For the compound `N#CCOc1c(C2CCN(CCCCNC(=O)c3ccc(-c4ccc(C(F)(F)F)cc4)cc3)CC2)ccc2c1CCCC2`, the IFI is 7.08%.

For the compound `COc1ccc(CCNCCCCCCNCCc2ccc(OC)c(OC)c2Cl)c(Cl)c1OC`, the IFI worked out at 2.94%.

`COc1cc(C(=O)Nc2ccc(-c3nc4ccccc4[nH]3)cc2)cc(OC)c1OC` gave an IFI of 1.4%.

`O=C(Cn1c(CCc2cccc(F)c2F)nc(=O)c2ccccc21)N(Cc1ccc(-c2ccc(C(F)(F)F)cc2)cc1)C1CCN(C2=NCCS2)CC1` returned an IFI of 12.5%.

In turn, `Cc1cc(N[C@@H](CC(C)C)C(=O)NCCc2ccccc2)nc(NCC2CCCCC2)n1` gave an IFI of 16.3%.

`CCCNCc1ccc(-c2ccc(CN(CC3CCCO3)C(=O)C3CC(=O)c4ccccc43)cc2)nc1` (stereo not drawn): the IFI came out at 1.41%.

`CC1(C)N=C(N)N=C(N)N1OCCCCON1C(N)=NC(N)=NC1(C)C` had an IFI of 1.44%.

Compound `C=CC(C)C1OC(=O)c2cc(OC)cc(OC)c21` (stereo not drawn) gave an IFI of 27%.

The compound `Nc1nc(N)c2c(ccc3c2ccn3Cc2ccc3c(c2)OCO3)n1` came in with an IFI of 6.67%.

The compound `CCN(CC)CCN(Cc1ccc(-c2ccc(C(F)(F)F)cc2)cc1)C(=O)Cn1c(CCc2c(F)ccc(F)c2F)nc(=O)c2ccccc21` returned an IFI of 9.09%.

For `COc1ccc(C(c2ccc(N(C)C)cc2)c2ccc(N(C)C)cc2)cc1`, the IFI was 18.2%.

For `CC(C)(C)CCN1CCC(CNC(=O)c2cc(-c3cccc(C(F)(F)F)c3)cs2)C1` (stereo not drawn), the IFI was 10%.

`C[C@H](Cc1ccc(OCCCCCCCOc2ccc(C[C@@H](C)NC[C@H](O)c3cccc(Cl)c3)cc2)cc1)NC[C@H](O)c1cccc(Cl)c1`: the IFI is 22.1%.

The compound `c1ccc(Oc2ccc(Nc3ccnc(Nc4ccc(CN5CCOCC5)cc4)n3)cc2)cc1` had an IFI of 20.2%.

`C#Cc1cccc(NC(=O)[C@H](CC2CCCCC2)Nc2ccc(C#N)c3ccccc23)c1` yielded an IFI of 3.77%.

Consider `CCCCN1CCN(c2cc(NS(=O)(=O)c3cccc(C(=O)Nc4ccc(C(F)(F)F)cc4)c3)ccc2OC)CC1`, for which the IFI turned out to be 3.55%.

As to `O=S(=O)(Nc1cccc(CCN2CCC(N3CCCCC3)CC2)c1)c1cccc2ccccc12`, the IFI stood at 8.06%.

With `CC(NCCc1cccc(Cl)c1)C(O)c1ccc(OCCCCCCOc2ccc(C(O)C(C)NCCc3cccc(Cl)c3)cc2)cc1` (stereo not drawn), the IFI turned out to be 13%.

`CC(C)(C)NS(=O)(=O)c1cc(C(=O)N2CCC(CCN3CCC(C(=O)c4ccc(F)cc4)CC3)(c3cccc(F)c3)CC2)c(Cl)cc1F` registered an IFI of 3.55%.

`CCOc1cc(OCC)c2ccccc2c1CNCCCCCCNCc1c(OCC)cc(OCC)c2ccccc12`: the IFI was 16%.

The compound `COc1ccc(S(=O)(=O)NCC2CCCN(CCCCCNC(=O)/C=C/c3ccc(Cl)c(Cl)c3)C2)cc1` (stereo not drawn) yielded an IFI of 9.22%.

Compound `O=c1c2ccc(F)cc2sn1-c1ccc(Cl)cc1` came in with an IFI of 23.9%.

`Nc1nccc2ccc(-c3ccnc(NCc4cccnc4)n3)cc12`: the IFI is 5.56%.

In turn, `O=C(Nc1ccc(Cl)cc1)NC1CCN(CCCCCNC(=O)C2CC2c2ccc(Cl)c(Cl)c2)CC1` (stereo not drawn) registered an IFI of 10.2%.

The compound `Cc1cc(N[C@@H](Cc2ccccc2)C(=O)NCc2cccc(F)c2)nc(NCCc2ccccc2)n1` registered an IFI of 9.3%.

Consider `CCCc1cc(OCCCOc2ccccc2)ccc1OCCCON1C(=N)N=C(N)NC1(C)C`, for which the IFI amounted to 21.1%.

On to `CC(C)COc1ccc(Cl)cc1Cc1ccc(-c2nc3ccc(F)cc3[nH]2)o1`, for which the IFI was found to be 15.5%.

Consider `COc1ccccc1-n1ccnc1SCC(=O)Nc1cccc(C(F)(F)F)c1`, for which the IFI was 5.93%.

With `COc1cc2nc(SCCCC#N)n(C3CCCCCC3)c(=N)c2cc1OC`, the IFI was determined as 3.6%.

`c1cc(CN2CCCCC2)cc(-c2ccc(-c3nc4ccccc4[nH]3)s2)c1` returned an IFI of 2.86%.

In the case of `CC[C@H](C)CNC(=O)c1cccc(-c2ccc(CN3CCC(N4CCCC4)CC3)cc2)n1`, the IFI worked out at 9.09%.

Regarding `CCc1cc(COc2ccc(CNCCC(C)C)cc2I)c(OCc2ccccc2)c(COc2ccc(CNCCC(C)C)cc2I)c1`, the IFI was 14.3%.

On to `N=C(NCCCCCCCCNC(=N)Nc1ccc(Cl)cc1)Nc1ccc(Cl)cc1`, for which the IFI came out at 3.65%.

Take `CCN(CC)CCOc1ccc(C(O)(C#CC(O)(c2ccc(OCCN(CC)CC)cc2)c2ccc([N+](=O)[O-])cc2)c2ccc([N+](=O)[O-])cc2)cc1` (stereo not drawn): the IFI is 5.84%.

The compound `COc1cc2nc(C)nc(Nc3ccc(Cc4ccccc4)cc3)c2cc1OC` displayed an IFI of 6.35%.

As to `C[C@@]12C[C@@H](Nc3nc(NCCc4ccc(O)cc4)nc(N4CCNCC4)n3)C[C@@H](C1)c1cccc(Cl)c1O2`, the IFI was 20.9%.

For `CCCCCCOc1ccc2ccccc2c1CNCCCCCCNCc1c(OCCCCCC)ccc2ccccc12`, the IFI was determined as 22.8%.

As to `OCCN1CCN(Cc2ccc(-c3ccc(-c4nc5cc(F)ccc5[nH]4)cc3)cc2)CC1`, the IFI amounted to 8.91%.

In the case of `CN(C)Cc1cccc(-c2cc3c(-c4cnn(C)c4)c(Cl)cnc3[nH]2)c1`, the IFI was 22.2%.

As for `Cc1ccccc1CCNC(=O)c1ccc(N2CCN(c3ccncc3)CC2)nc1`, the IFI worked out at 2.08%.

`O=C(Nc1ccc(C(=O)Nc2cccc(C3=NCCN3)c2)cc1)Nc1ccc(C2=NCCN2)cc1`: the IFI amounted to 3.57%.

As for `CN(C)Cc1cccc(-c2cnc(N)c(-c3nc4cc(S(C)(=O)=O)ccc4[nH]3)c2)c1`, the IFI was 7.41%.

`COc1cc(CC2c3cc(O)c(Cl)cc3CCN2C)c(OC)cc1C` (stereo not drawn) returned an IFI of 2.13%.

Regarding `Cc1cc(N[C@@H](Cc2ccccc2)C(=O)NCc2cccc(F)c2)nc(NCCOc2ccccc2)n1`, the IFI is 6.98%.

On to `O=C(/C=C/c1ccccc1Cl)Nc1ccc(Br)c(OCCN2CCCCC2)c1`, for which the IFI was found to be 5.52%.

As to `Cc1cccc(-c2cccc(CNc3nc(NCCc4ccc(O)cc4)nc(N4CCNCC4)n3)c2)c1`, the IFI amounted to 12.7%.

In turn, `COc1cc(NCC(O)CNc2cc(OC)c3ccccc3n2)nc2ccccc12` yielded an IFI of 8.51%.

Turning to `Cc1cccc2nc(-c3ccc(-c4ccc(CNCc5ccc(CN)cc5)cc4)s3)[nH]c12`, the IFI is 11.9%.

Compound `C=CCOC(=O)N1CCC(CNCc2cccc(-c3ccc(-c4nc5cccc(C)c5[nH]4)s3)c2)C1` (stereo not drawn) had an IFI of 3.81%.

Turning to `COc1ccc(CC2(c3ccc(F)cc3)N=C(N)N(CCCc3ccccc3)C2=O)cc1` (stereo not drawn), the IFI came to 16.7%.

In turn, `CCn1c(-c2nonc2N)nc2c(-c3cccc(Cl)c3)ncc(OCCCNCCc3c[nH]cn3)c21` displayed an IFI of 7.69%.

For `O=C(Nc1ccc(C(=O)Nc2ccc(C3=NCCN3)cc2)cc1)Nc1ccc(C2=NCCN2)cc1`, the IFI came out at 5.84%.

The compound `N=C(N)Nc1nc(-c2cccc(NC(=O)NCc3ccc(OC(F)(F)F)cc3)c2)cs1` registered an IFI of 3.79%.

For the compound `COc1cccc(OC)c1CN1CCC(N(C)CCCCCCCCN2CCC(OC(=O)Nc3ccccc3-c3ccccc3)CC2)CC1`, the IFI was 13.1%.

Take `O=C(Oc1ccc(Cl)cc1C(=O)Nc1ccc([N+](=O)[O-])cc1Cl)c1ccccc1`: the IFI came out at 22.4%.

For the compound `CN(C)Cc1cccc(-c2ccc3ccnc(N)c3c2)c1`, the IFI was 4.42%.

The compound `O=C(/C=C/c1ccc(Cl)c(Cl)c1)NCC[C@@H]1C[C@H]1CCN1CCC(c2c[nH]c3ccccc23)CC1` showed an IFI of 12.3%.

Consider `Cc1cc(N[C@@H](Cc2ccccc2)C(=O)NCc2cccs2)nc(NCC2CCCCC2)n1`, for which the IFI was determined as 16.3%.

On to `COc1ccc(CNCCCCCCNCc2ccc(OC)c3ccccc23)c2ccccc12`, for which the IFI came out at 8.21%.

Consider `Cc1ccc(NC(=O)c2ccc(N3CCN(c4ccncc4)CC3)cc2)cc1F`, for which the IFI amounted to 6.9%.

Regarding `CC(C)CNCc1ccc(OCc2cccc(COc3ccc(CNCC(C)C)cc3I)c2)c(I)c1`, the IFI is 8.89%.

`CN(CCCCN)Cc1ccc(-c2ccc(Cl)cc2)cc1`: the IFI amounted to 4.44%.

`NC(=O)COc1c(C2CCN(CCCCNC(=O)c3ccc(-c4ccc(Cl)cc4)c(O)c3)CC2)ccc2c1CCCC2` registered an IFI of 13.8%.

As for `Cc1ccc(NC(=O)Nc2ccccc2)cc1-c1ccc(C(=O)Nc2ccncc2)cc1`, the IFI amounted to 25.7%.

`CCC1(c2ccccc2)N=C(N)N(CCCc2ccccc2)C1=O` (stereo not drawn) came in with an IFI of 7.14%.

For `O=C(Nc1ccc2ccccc2c1)c1ccc(CN2CCC(Cc3ccccc3)CC2)cc1`, the IFI turned out to be 6.21%.

As to `O=S(=O)(NCCN1CCCC1)c1ccc(-c2cccc(CNCCc3cccs3)c2)cc1`, the IFI stood at 9.52%.

`CC(CCCCC(=O)Nc1ccc(CC(C)NCCc2cccc(Cl)c2)cc1)NCCc1cccc(Cl)c1` (stereo not drawn) gave an IFI of 4.29%.

Consider `CC(Cc1ccc(OCCN2CCN(c3cccc(C(F)(F)F)c3)CC2)cc1)NCC(O)c1cccc(C(F)(F)F)c1` (stereo not drawn), for which the IFI amounted to 10.8%.

`COc1ccc(/N=C(\N)Nc2ccccc2)nc1Cc1ccccc1`: the IFI amounted to 30.2%.

Compound `CC(C)COc1ccc2ccccc2c1CNCCCCCCNCc1c(OCC(C)C)ccc2ccccc12` yielded an IFI of 22.9%.

As for `COc1ccc2cc(-c3nc(-c4c(Cl)cccc4Cl)[nH]c3-c3ccnc(NCCC4CCCN4C)c3)ccc2c1` (stereo not drawn), the IFI stood at 11.3%.

For `O=C(Nc1ccccc1)N(Cc1ccc(-c2ccc(CNC3CCCC3)cc2)cc1)C1CCN(Cc2ccccc2)CC1`, the IFI was determined as 4.9%.

For `CCCOc1ccc2ccccc2c1CNCCCCCCNCc1c(OCCC)ccc2ccccc12`, the IFI was found to be 17.6%.

On to `Cc1ccc2[nH]c(NC#N)nc2c1`, for which the IFI turned out to be 0%.

As to `CCCCOc1ccc(CNCCCCCCNCc2ccc(OCCCC)c3ccccc23)c2ccccc12`, the IFI came to 17.8%.

`N=C(Nc1cccc(Cc2ccccc2)n1)Nc1ncccn1` had an IFI of 17.2%.

In the case of `CCOc1cc(CNCCCCCCNCc2cc(OCC)c(OCC)c3ccccc23)c2ccccc2c1OCC`, the IFI was found to be 18.8%.

Take `CC1CN(c2nc(NCCc3ccc(O)cc3)nc(NCc3ccccc3-c3ccc(C(F)(F)F)cc3)n2)CC(C)N1` (stereo not drawn): the IFI was found to be 17.2%.

For `OC(CNc1ccnc(Nc2cccc(Cl)c2)n1)c1ccc(C(F)(F)F)cc1` (stereo not drawn), the IFI was 11%.

The compound `COc1ccc2c(=NN=C(C)c3ccccn3)cc(C)[nH]c2c1` showed an IFI of 4.96%.

Turning to `O=C(Nc1cccc([N+](=O)[O-])c1)Nc1cccc(C(F)(F)F)c1`, the IFI came to 12.4%.

Consider `CN1CCN(Cc2cccc(Nc3nccc(Nc4ccc(Oc5ccccc5)cc4)n3)c2)CC1`, for which the IFI was found to be 3.01%.

The compound `COc1c(CNCCCCCCNCc2cc(Cl)c3ccccc3c2OC)cc(Cl)c2ccccc12` had an IFI of 19.4%.

With `COc1ccc(O)c(C(=O)c2cc(C#N)c(=O)n(-c3ccc(Oc4ccccc4)cc3)c2)c1`, the IFI turned out to be 3.52%.

On to `Cc1cc(C(=O)NC2CCN(CC3(c4ccccc4)CCCCC3)CC2)on1`, for which the IFI is 6.38%.

Source of the values: ChEMBL document CHEMBL1157539, “Thousands of chemical starting points for antimalarial lead identification” (Nature, 2010).
